According to PubChem BioAssay AID651965 (National Center for Advancing Translational Sciences (NCATS), 2013):
Hit rate of the full screen: of about 340,000 compounds, about 6,400 (1.9%) were called active. Roughly 4% stayed inconclusive and do not appear here. The call rests on the fitted dose curve; in most records, active means well fitted falling curve with a large enough effect; inconclusive means small, poorly fitted or top-dose-only effect; inactive means no such curve, though single readings can be large or run the other way. The entries come from a sample that favours actives as a whole. Entries that show only a call come without a potency.

Molecular target: ATP-dependent Clp protease proteolytic subunit (Bacillus subtilis (strain 168)) (UniProt P80244)
Experiment: qHTS Assay for Activators of ClpP; further: the source files actives as falling curves though it sought activators and does not explain the sign; nearly all actives have a fitted effect of over 65% in size
Details: purified B. subtilis ClpP, FRET peptide cleavage, 20 min; series mostly up to 57.5 µM
Method in brief: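 Buffer: 100 mM Tris/HCl pH8, 100 mM KCl, 0.05% low protease BSA, 2.5% glycerol, 0.01% Tween-20. ClpP 10 microg/mL final; 20 min RT; delta FRET normalized to ADEP and DMSO controls.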
Potency means the concentration at half of the fitted maximal effect.

SMILES | Potency
Cc1cccc(C(=O)NC(=S)N2CCN(c3ccc([N+](=O)[O-])cc3)CC2)c1 | inactive
COc1ccc(S(=O)(=O)NC(=O)C2(C)CCN2C(=O)COc2ccc(Cl)cc2)cc1 (stereo unspecified) | inactive
CC1(C(=O)Nc2ccc3c(c2)OCCO3)CN(S(C)(=O)=O)CC(=O)N1Cc1cccc(F)c1 (stereo unspecified) | inactive
CC1(C(=O)NCC2CCOCC2)Cc2c(-c3cccc(C(N)=O)c3)ccnc2O1 (stereo unspecified) | inactive
Nc1nc(N)c(N=O)c(N)n1 | inactive
Cc1nc(N=C(N)N)nc2c(C)cccc12 | inactive
CCOC(=O)c1cc(C)nc(S(C)(=O)=O)c1C#N | inactive
CCC(CC)C(C(=O)NC1CCCC1)N1CCN(c2cc(C)nc3ccccc23)CC1 (stereo unspecified) | inactive
COc1ccc(CCNC(=O)c2c(C)nn(-c3ccccc3)c2Cl)cc1 | inactive
CCOC(=O)c1cc(-c2sc(NC(=O)c3ccccc3)nc2C)n(CCO)n1 | inactive
CN(CCc1ccccn1)C1CCCN(S(=O)(=O)c2ccccc2Cl)C1 (stereo unspecified) | inactive
CCOC(=O)C1=C(N)N(c2ccc(C)cc2)C2=C(C(=O)CCC2)C1c1cccs1 (stereo unspecified) | inactive
Clc1ccc(-c2cccc3nccn23)cc1 | inactive
O=C(CC1Nc2ccccc2NC1=O)Nc1ccccc1 (stereo unspecified) | inactive
O=S(=O)(c1ccc(F)cc1)n1ccc(-c2cnc(-c3ccccc3)s2)n1 | 20 µM (active)
O=C(OCC(=O)N1CCN(C(=O)c2ccco2)CC1)c1c(Cl)cccc1Cl | 31.6 µM (active)
CC(C)c1ccc(OCC(O)CN2CCN(c3ccccn3)CC2)cc1 (stereo unspecified) | inactive
CCOc1ccc(NS(=O)(=O)c2ccc(C(=O)NC3CCN(Cc4ccccc4)CC3)cc2)cc1 | 28.2 µM (active)
CC1(C(=O)NS(=O)(=O)c2cccc(OC(F)F)c2)CCN1C(=O)C1CC1 (stereo unspecified) | inactive
Nc1nonc1C(=O)NCCc1ccccc1 | inactive
CC1CCCC(C)N1C(=O)COC(=O)c1ccccc1C(=O)c1ccccc1 (stereo unspecified) | inactive

SMILES | Potency
CCCNC(=S)N1CCC(NC(=O)C23CC4CC(CC(C4)C2)C3)CC1 | inactive
O=C(Nc1ccc([N+](=O)[O-])cc1)c1cnn2c1NC(=C1CC1)C=C2C(F)F | inactive
COc1ccc(CCc2nc(-c3cccs3)no2)cc1 | inactive
COCCNc1nc(-n2nc(C)cc2C)nc2sc3c(c12)CCCC3 | 28.2 µM (active)
Cc1ccc(-c2cc(C(F)(F)F)n3ncc(C(=O)N4CCCCC4c4cccnc4)c3n2)cc1 (stereo unspecified) | inactive
CC(C)CCN(C(=O)Nc1ccc(Cl)c(Cl)c1)C(C)c1cccs1 (stereo unspecified) | inactive
O=C(NNC(=O)C1CCN(c2ncccn2)CC1)c1ccccc1 | inactive
O=C(CCC1CCCN(C(=O)c2ccc(F)c(F)c2)C1)N1CCN(c2ccccn2)CC1 (stereo unspecified) | 17.8 µM (active)
O=C(NCc1ccco1)c1cnn2c(C(F)(F)F)cc(-c3ccco3)nc12 | inactive
CCSc1nc(-c2ccc(OC)cc2)cc(-c2ccc(OC)cc2)c1C#N | 22.4 µM (active)
CCOC(=O)N1CCN(C(c2ccnc3ccccc23)c2nnnn2-c2c(C)cccc2C)CC1 (stereo unspecified) | inactive
COc1ccc(OCc2ccc(-c3nc(C#N)c(N4CCN(c5ccccc5)CC4)o3)o2)cc1 | inactive
CC(=O)Nc1cccc(C(=O)OCC(=O)c2ccc3c(c2)OCO3)c1 | 12.6 µM (active)
CCc1nc2c(OCc3ccccc3)cccn2c1N(C)C(=O)c1ccco1 | inactive
COc1ccc(-c2cc(C(=O)n3cnc4ccccc43)c3ccccc3n2)cc1 | 31.6 µM (active)
C[C@@H]1CN([C@H](C)CO)C(=O)CCCn2nncc2CO[C@@H]1CN(C)S(=O)(=O)c1cccc(C#N)c1 | inactive
CN(CC(=O)NCCc1ccccn1)S(=O)(=O)c1ccc(Cl)cc1 | inactive
N#Cc1cccc(NC(=O)c2cc(C3CCCCN3C(=O)CCc3ccccc3)on2)c1 (stereo unspecified) | inactive
O=C1NCC(c2ccccc2)(c2ccccc2)C(=O)N1 | inactive
COc1ccc(C(=O)NC(C)CCc2ccccc2)c(OC)c1 (stereo unspecified) | inactive
Cc1c(C(=O)CN2CCOCC2)[nH]c2ccccc12 | inactive

SMILES | Potency
COc1ccc2oc(=O)c(C(=O)O)cc2c1 | 20 µM (active)
CCn1c2ccccc2c2cc(NC(=O)COC(=O)c3cc(S(=O)(=O)N4CCCCC4)ccc3Cl)ccc21 | 10 µM (active)
CCOc1cc2[nH]c(=S)n(Cc3ccc(C(=O)NCCOC)cc3)c(=O)c2cc1OCC | inactive
CCCNC(=O)C1(C)CCCN(C(=O)c2oc3ccccc3c2C)C1 (stereo unspecified) | inactive
CCCNC(=O)C1(C)CCN(C(=O)c2ccccc2OC(F)(F)F)C1 (stereo unspecified) | inactive
CCCCSc1[nH]c(=O)c(C(=O)OCC)cc1C#N | 31.6 µM (active)
O=C(CNC(=O)c1ccco1)OCC(=O)c1ccccc1 | 25.1 µM (active)
O=C(NCc1ccccc1Cl)c1csc([C@@H]2O[C@H](CO)[C@@H](O)[C@H]2O)n1 | inactive
COc1ccc(NC(=O)C2Cc3c(-c4cccc(NC(C)=O)c4)ccnc3O2)cc1OC (stereo unspecified) | inactive
O=c1cc(CN2CCN(S(=O)(=O)/C=C/c3ccccc3)CC2)c2ccc(O)cc2o1 | 10 µM (active)
O[C@H]1C[C@H](c2ccc(Cl)cc2)N(Cc2cccs2)C[C@@H]1n1cc(C2CC2)nn1 | inactive
c1ccc(-c2ccnc3nc(-n4cccc4)nn23)cc1 | 1.78 µM (active)
CCc1ccc2[nH]c(=O)c(Cc3ccccc3)c(O)c2c1 | inactive
O=C(NCCCN1CCOCC1)c1cc(-c2ccccc2F)no1 | inactive
CCOc1ccc(C(=O)NC2CCN(S(=O)(=O)CC)CC2)cc1 | inactive
CCc1nc2ccc(C(=O)NC3CCN(Cc4ccccc4)CC3)cn2c1N(CC)CCOC | inactive
CC(=O)Nc1cc(-c2ccc(N3CCN(C)CC3)cc2)cn2c(-c3ccc(F)cc3)cnc12 | inactive
Cc1cc(=O)c2ccc(NC(=O)c3ccccc3)cc2[nH]1 | inactive
CCOC(=O)[C@]12CCC=C1N(Cc1ccco1)C(=O)[C@H](CC(=O)NCc1cccc(C(F)(F)F)c1)C2 | inactive
